From ChEMBL document CHEMBL1961873, “Compounds: GSK PKIS; Assays: Nanosyn kinase panel” (2012)

What was measured:
[1] = molecular target: T1, Tyrosine-protein kinase ITK/TSK (Homo sapiens) (UniProt Q08881); details: at 1 µM;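 note: values are mean percent inhibition of ITK from the GSK PKIS screen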
T1 sequence (whole entry): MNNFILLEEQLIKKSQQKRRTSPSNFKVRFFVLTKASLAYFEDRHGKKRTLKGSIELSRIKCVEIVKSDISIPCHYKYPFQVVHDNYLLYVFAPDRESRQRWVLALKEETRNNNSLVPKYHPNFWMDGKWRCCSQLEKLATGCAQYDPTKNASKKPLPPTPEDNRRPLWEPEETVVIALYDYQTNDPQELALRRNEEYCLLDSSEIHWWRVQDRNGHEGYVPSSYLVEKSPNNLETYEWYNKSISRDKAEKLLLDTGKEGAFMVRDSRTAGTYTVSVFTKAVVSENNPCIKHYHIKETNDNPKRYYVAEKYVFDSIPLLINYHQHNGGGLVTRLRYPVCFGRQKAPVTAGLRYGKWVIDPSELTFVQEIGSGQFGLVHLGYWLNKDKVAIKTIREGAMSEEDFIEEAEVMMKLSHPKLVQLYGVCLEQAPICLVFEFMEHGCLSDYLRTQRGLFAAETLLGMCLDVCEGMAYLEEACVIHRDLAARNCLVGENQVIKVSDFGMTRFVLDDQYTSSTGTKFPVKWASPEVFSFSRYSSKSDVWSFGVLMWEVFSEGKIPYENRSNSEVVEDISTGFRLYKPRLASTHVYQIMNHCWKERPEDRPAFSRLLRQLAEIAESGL

[2] = molecular target: Tyrosine-protein kinase JAK1 (Homo sapiens) (UniProt P23458); details: at 0.1 µM
[3] = molecular target: Tyrosine-protein kinase JAK1 (Homo sapiens) (UniProt P23458); details: at 1 µM
[4] = molecular target: Tyrosine-protein kinase JAK2 (Homo sapiens) (UniProt O60674); details: at 0.1 µM
[5] = molecular target: Tyrosine-protein kinase JAK2 (Homo sapiens) (UniProt O60674); details: at 1 µM
[6] = molecular target: T2, Tyrosine-protein kinase JAK3 (Homo sapiens) (UniProt P52333); details: at 0.1 µM
T2 sequence (whole entry): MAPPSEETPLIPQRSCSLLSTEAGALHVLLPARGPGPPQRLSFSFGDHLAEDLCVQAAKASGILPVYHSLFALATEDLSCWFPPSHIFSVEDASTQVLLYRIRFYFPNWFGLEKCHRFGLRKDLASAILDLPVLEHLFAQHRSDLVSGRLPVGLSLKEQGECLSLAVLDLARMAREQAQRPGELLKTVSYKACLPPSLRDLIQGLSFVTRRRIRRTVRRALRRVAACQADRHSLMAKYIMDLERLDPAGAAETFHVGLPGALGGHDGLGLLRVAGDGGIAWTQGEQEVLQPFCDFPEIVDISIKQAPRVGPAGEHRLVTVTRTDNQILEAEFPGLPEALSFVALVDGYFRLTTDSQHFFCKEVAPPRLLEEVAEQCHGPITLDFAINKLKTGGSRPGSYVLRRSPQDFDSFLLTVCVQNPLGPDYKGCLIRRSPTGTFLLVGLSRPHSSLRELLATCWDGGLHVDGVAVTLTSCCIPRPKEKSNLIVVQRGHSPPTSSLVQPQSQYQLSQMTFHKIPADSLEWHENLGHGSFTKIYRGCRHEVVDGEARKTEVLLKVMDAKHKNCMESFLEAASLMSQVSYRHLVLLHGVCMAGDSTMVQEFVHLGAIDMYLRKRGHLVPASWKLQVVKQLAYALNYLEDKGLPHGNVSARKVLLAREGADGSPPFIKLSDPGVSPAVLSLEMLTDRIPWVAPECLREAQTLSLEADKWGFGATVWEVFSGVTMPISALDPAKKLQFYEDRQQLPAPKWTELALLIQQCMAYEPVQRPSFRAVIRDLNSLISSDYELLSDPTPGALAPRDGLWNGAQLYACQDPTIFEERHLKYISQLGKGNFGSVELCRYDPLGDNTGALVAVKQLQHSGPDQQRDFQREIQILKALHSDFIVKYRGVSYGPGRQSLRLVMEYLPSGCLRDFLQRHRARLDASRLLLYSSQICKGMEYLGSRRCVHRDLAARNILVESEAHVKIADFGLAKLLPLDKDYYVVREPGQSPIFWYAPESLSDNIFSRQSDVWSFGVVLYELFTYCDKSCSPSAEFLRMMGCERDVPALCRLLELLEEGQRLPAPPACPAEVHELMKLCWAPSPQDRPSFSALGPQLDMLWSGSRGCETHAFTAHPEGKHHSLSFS

[7] = molecular target: T2, Tyrosine-protein kinase JAK3 (Homo sapiens); details: at 1 µM
[8] = molecular target: Vascular endothelial growth factor receptor 2 (Homo sapiens) (UniProt P35968); details: at 0.1 µM
[9] = molecular target: Vascular endothelial growth factor receptor 2 (Homo sapiens) (UniProt P35968); details: at 1 µM
[10] = molecular target: Mast/stem cell growth factor receptor Kit (Homo sapiens) (UniProt P10721); details: at 0.1 µM
[11] = molecular target: Mast/stem cell growth factor receptor Kit (Homo sapiens) (UniProt P10721); details: at 1 µM
[12] = test system: Mast/stem cell growth factor receptor Kit (Homo sapiens), P10721 [D816V]; details: at 0.1 µM
[13] = test system: Mast/stem cell growth factor receptor Kit (Homo sapiens), P10721 [D816V]; details: at 1 µM
[14] = test system: Mast/stem cell growth factor receptor Kit (Homo sapiens), P10721 [T670I]; details: at 0.1 µM
[15] = test system: Mast/stem cell growth factor receptor Kit (Homo sapiens), P10721 [T670I]; details: at 1 µM
[16] = test system: Mast/stem cell growth factor receptor Kit (Homo sapiens), P10721 [V560G]; details: at 0.1 µM
[17] = test system: Mast/stem cell growth factor receptor Kit (Homo sapiens), P10721 [V560G]; details: at 1 µM
[18] = molecular target: Tyrosine-protein kinase Lck (Homo sapiens) (UniProt P06239); details: at 0.1 µM
[19] = molecular target: Tyrosine-protein kinase Lck (Homo sapiens) (UniProt P06239); details: at 1 µM
[20] = molecular target: Leukocyte tyrosine kinase receptor (Homo sapiens) (UniProt P29376); details: at 0.1 µM

Sequence of Mast/stem cell growth factor receptor Kit (Homo sapiens) (P10721 whole entry): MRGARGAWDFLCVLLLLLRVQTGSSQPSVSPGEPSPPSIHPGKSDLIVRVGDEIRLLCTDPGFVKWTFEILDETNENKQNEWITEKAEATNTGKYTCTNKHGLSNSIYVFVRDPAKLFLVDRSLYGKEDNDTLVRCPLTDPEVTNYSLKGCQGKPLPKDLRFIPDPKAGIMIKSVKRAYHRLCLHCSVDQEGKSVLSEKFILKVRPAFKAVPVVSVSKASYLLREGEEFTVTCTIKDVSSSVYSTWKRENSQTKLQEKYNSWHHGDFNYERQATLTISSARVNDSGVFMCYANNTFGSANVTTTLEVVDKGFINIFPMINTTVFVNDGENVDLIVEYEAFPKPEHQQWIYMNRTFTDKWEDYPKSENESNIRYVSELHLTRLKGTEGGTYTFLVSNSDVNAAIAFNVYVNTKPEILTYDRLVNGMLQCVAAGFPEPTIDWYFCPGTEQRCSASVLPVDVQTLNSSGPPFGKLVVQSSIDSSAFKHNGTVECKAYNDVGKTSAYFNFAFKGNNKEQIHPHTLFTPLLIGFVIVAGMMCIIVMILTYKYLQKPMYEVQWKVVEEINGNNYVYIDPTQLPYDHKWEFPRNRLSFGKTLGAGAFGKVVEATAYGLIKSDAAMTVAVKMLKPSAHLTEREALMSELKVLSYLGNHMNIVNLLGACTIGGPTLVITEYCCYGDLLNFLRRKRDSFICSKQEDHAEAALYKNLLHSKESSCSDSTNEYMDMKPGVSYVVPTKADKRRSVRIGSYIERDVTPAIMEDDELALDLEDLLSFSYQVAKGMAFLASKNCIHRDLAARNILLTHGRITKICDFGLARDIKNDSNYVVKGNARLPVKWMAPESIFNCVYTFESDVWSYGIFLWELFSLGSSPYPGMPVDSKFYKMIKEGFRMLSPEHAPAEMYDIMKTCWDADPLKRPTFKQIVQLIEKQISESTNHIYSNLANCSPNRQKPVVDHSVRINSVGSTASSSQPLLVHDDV
Sequence of Tyrosine-protein kinase JAK1 (Homo sapiens) (P23458 whole entry): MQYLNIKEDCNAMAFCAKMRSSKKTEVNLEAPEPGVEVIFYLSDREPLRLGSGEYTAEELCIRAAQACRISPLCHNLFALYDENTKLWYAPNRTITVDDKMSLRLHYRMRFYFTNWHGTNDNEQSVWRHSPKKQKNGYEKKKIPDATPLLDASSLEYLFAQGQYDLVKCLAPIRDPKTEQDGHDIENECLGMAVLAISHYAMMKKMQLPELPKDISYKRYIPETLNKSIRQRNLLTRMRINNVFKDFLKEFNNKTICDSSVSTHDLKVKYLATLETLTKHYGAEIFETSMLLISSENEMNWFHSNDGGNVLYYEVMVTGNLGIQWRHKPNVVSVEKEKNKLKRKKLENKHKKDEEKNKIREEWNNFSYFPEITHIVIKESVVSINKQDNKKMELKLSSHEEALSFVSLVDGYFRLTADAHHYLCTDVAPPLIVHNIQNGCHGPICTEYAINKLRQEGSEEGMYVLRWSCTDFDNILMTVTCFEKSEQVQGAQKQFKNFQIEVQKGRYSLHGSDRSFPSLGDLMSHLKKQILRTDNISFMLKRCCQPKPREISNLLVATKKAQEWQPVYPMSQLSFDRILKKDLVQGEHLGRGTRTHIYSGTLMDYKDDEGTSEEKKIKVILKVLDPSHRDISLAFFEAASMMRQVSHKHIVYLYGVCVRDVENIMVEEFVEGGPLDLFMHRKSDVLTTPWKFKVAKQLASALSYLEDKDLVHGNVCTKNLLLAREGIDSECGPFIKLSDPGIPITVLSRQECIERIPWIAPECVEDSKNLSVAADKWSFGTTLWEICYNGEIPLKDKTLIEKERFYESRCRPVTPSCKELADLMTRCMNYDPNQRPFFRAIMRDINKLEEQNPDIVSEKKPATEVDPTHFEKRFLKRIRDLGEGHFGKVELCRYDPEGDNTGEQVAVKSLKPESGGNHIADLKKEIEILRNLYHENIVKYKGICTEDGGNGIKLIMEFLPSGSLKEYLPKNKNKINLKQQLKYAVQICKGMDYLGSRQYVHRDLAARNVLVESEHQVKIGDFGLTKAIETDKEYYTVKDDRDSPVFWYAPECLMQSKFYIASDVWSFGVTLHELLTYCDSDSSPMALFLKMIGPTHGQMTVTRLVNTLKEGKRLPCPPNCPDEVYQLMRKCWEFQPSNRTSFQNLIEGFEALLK
Sequence of Mast/stem cell growth factor receptor Kit (Homo sapiens), P10721 [V560G] (P10721 whole entry V560G): as the sequence (P10721 whole entry) above, with V560G counted along it
Sequence of Tyrosine-protein kinase JAK2 (Homo sapiens) (O60674 whole entry): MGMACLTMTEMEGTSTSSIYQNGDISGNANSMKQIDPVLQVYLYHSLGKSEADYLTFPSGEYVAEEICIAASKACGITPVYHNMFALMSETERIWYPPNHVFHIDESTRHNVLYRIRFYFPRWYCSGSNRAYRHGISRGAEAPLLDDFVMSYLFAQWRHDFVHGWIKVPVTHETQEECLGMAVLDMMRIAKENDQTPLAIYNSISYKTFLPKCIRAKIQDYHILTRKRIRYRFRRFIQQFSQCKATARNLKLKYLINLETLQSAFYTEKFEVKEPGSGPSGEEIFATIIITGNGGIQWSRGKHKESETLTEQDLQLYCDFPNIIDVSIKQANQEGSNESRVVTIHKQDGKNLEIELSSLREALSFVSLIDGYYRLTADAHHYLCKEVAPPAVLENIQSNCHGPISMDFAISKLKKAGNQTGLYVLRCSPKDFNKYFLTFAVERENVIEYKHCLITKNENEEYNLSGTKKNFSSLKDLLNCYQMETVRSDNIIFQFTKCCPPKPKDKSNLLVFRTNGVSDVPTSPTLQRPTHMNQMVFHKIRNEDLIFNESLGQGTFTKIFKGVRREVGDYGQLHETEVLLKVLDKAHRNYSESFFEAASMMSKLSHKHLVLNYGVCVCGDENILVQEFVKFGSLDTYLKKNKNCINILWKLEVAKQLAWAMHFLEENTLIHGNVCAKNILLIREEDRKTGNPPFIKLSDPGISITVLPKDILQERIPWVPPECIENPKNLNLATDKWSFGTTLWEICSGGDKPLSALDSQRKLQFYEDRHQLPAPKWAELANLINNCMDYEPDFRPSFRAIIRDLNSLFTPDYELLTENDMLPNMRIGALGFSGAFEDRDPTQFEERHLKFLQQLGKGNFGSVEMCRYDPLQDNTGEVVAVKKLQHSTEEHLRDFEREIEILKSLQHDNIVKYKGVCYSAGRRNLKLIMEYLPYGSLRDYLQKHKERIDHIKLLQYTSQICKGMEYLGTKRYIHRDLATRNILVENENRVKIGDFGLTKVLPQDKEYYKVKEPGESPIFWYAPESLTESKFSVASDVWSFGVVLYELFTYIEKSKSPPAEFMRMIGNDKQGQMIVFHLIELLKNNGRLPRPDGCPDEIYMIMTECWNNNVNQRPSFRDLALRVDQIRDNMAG
Sequence of Mast/stem cell growth factor receptor Kit (Homo sapiens), P10721 [T670I] (P10721 whole entry T670I): as the sequence (P10721 whole entry) above, with T670I counted along it
Sequence of Vascular endothelial growth factor receptor 2 (Homo sapiens) (P35968 whole entry): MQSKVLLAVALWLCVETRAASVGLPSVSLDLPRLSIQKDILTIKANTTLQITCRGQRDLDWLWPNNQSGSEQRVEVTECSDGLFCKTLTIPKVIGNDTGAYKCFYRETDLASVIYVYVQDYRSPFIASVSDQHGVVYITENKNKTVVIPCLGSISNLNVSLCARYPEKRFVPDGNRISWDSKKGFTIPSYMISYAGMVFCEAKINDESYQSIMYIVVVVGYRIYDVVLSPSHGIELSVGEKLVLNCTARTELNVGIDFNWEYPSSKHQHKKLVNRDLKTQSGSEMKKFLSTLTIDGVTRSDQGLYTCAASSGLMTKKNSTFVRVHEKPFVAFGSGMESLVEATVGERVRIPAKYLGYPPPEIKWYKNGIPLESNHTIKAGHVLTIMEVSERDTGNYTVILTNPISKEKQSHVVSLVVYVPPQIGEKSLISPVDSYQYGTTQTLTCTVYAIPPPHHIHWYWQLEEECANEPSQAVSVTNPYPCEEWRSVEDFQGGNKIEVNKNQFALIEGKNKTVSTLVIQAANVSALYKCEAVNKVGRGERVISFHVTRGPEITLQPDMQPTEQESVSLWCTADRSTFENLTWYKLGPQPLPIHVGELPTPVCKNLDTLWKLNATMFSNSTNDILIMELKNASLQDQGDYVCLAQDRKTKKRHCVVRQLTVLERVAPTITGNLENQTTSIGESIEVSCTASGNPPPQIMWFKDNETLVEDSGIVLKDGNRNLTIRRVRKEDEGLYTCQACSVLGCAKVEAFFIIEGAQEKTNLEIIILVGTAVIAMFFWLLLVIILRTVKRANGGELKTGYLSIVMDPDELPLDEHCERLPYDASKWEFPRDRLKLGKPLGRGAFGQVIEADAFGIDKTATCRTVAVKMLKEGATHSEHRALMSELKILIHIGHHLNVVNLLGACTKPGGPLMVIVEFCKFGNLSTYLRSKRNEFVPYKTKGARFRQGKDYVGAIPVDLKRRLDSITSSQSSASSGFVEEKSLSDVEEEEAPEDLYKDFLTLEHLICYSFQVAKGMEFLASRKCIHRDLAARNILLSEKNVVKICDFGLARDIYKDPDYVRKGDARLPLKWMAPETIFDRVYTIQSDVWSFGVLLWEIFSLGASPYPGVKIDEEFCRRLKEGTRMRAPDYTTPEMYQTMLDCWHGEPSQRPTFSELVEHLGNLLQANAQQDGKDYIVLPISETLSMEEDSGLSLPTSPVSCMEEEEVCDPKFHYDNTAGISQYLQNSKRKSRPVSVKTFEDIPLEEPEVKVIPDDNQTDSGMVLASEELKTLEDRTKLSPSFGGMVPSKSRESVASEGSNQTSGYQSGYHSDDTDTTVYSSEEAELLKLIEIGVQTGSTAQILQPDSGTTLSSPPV
Sequence of Mast/stem cell growth factor receptor Kit (Homo sapiens), P10721 [D816V] (P10721 whole entry D816V): as the sequence (P10721 whole entry) above, with D816V counted along it

SMILES	inhibition [1] [%]	inhibition [2] [%]	inhibition [3] [%]	inhibition [4] [%]	inhibition [5] [%]	inhibition [6] [%]	inhibition [7] [%]	inhibition [8] [%]	inhibition [9] [%]	inhibition [10] [%]	inhibition [11] [%]	inhibition [12] [%]	inhibition [13] [%]	inhibition [14] [%]	inhibition [15] [%]	inhibition [16] [%]	inhibition [17] [%]	inhibition [18] [%]	inhibition [19] [%]	inhibition [20] [%]
NS(=O)(=O)c1ccc(N/N=C2\C(=O)Nc3ccc(-c4cnco4)cc32)cc1	-0.93	1.96	6.12	0.38	5.7	-4.76	24.1	6.94	39.1	5.83	42.2	0.65	5.47	1.64	10.7	0.82	3.19	-1.05	4.4	1.24
COc1ccc2ncn(-c3cc(O[C@H](C)c4ccccc4Cl)c(C(N)=O)s3)c2c1	-2.51	-3.1	2.15	1.31	1.04	-7	-5.28	3.61	13.4	4.64	23.1	2.74	7.75	2.4	7.3	-1.68	0.26	-2.03	-1.76	2.73
c1ccc(Oc2ccc(Nc3ncc(-c4ccccc4)o3)cc2)cc1	2.13	0.76	3.56	1.66	1.65	-0.5	4.13	4.37	3.48	3.26	19.9	-0.64	-0.49	2.73	5.55	-0.1	5.53	2.67	2.2	1.67
CN(c1ccc(NC(=O)Nc2c(Cl)cccc2Cl)cc1)c1ccnc(Nc2cccc(CS(C)(=O)=O)c2)n1	71.1	8.34	19.7	2.35	20.7	0.53	2.77	24.6	56.3	88.5	95.9	-0.59	2.33	12.3	35.9	71.3	81.5	45.5	61.2	0.54
COc1ccc(-c2ccc3c(NC(=O)C4CC4)n[nH]c3n2)cc1	2.25	2.09	10.9	-0.18	-0.27	-1	0.12	0.66	3.4	0.69	6.98	3.21	2.92	0.56	3.21	4.61	2.87	-0.02	3.64	1.94
Cc1nnc(-c2ccc(C)c(-c3ccc(C(=O)NCc4ccc(Cl)cc4)cc3)c2)o1	-2.86	4.61	16.9	1.06	1.06	-4.26	-4.85	4.61	5.62	4.95	3.81	4.88	1.51	2.49	7.38	-1.65	-1.05	-2.94	-1.25	1.83
CNC(=O)c1cncc(/C=C/c2c(C)cccc2C)c1	-3.29	0.62	-1.32	2.87	2.41	-3.28	-0.59	3.77	3.51	10.7	51.7	1.76	0.69	-0.72	-0.77	3.1	17.2	3.11	30	-1.27
COc1cc2ncn(-c3cc(OCCc4ccccc4)c(C(N)=O)s3)c2cc1OC	2.27	1.72	-5.52	0.93	0.41	-0.27	-0.4	3.48	17	0.95	5.42	5.33	-0.63	0.21	-1.17	-2.95	-0.35	2.24	5.88	1.89
NC(=O)Cc1ccccc1Oc1nccc(-c2c(-c3ccc(F)cc3)ncn2C2CCNCC2)n1	1	2.63	-2.73	0.56	-0.85	-1.1	0.74	1.89	3.48	1.71	0.35	0.95	-1.59	-0.35	-1.27	0.54	-3.43	1.45	1.06	3.35
O=C1Nc2ccc(I)cc2C1=Cc1cc(Br)c(O)c(Br)c1	1.44	1.44	2.67	2.54	3	-0.81	-3.69	5.81	9.7	5.45	18.4	2.74	2.13	-0.52	4.39	-4.29	-1.08	3.11	3.54	4.82
CCc1ccc(Oc2nccc(-c3c(-c4ccc(F)cc4)ncn3C3CCNCC3)n2)cc1	2.38	4.16	4.5	1.64	2.94	-1.25	-0.22	5.19	13.5	4.71	3.31	4.91	1.86	2.54	2.33	-1.42	-1.63	3.37	6.55	2.71
Cc1ccc(C(=O)NC2CCC2)cc1-c1ccc(C(=O)NCC2CC2)cc1	1.48	0.07	0.59	0.91	0.54	-1.22	1.06	3.33	3.21	2.49	2.43	1.7	1.73	2.13	-0.64	-2.14	2.11	1.6	2.51	2.34
Clc1ccc(CNc2nccc(-c3cnn4ncccc34)n2)cc1	1.37	-0.37	-0.62	1.52	3.6	-0.04	2.94	0.99	2.77	5	19.4	0.92	5.08	1.59	6.47	3.83	7.92	2.31	2.46	0.55
COc1cc(Nc2ncc3c(C)nc(-c4cccc(Oc5ccccc5)c4)n3n2)cc(OC)c1OC	2.18	1.98	-5.12	0.96	2.54	0.02	1.74	2.28	3.61	3.09	18.8	2.25	0.81	0.81	-0.67	-2.03	1.13	1.24	5.01	3.21
COc1cc(C)c(N(C)C(=O)CN(C)C)cc1Nc1nc(Nc2cccc(F)c2C(N)=O)c2cc[nH]c2n1	-1.94	3.43	-5.28	0.96	1.71	-3.43	-3.47	1.87	1.78	0.03	-0.73	-0.92	0.99	-0.51	-1.63	-1.08	-3.38	-3.07	-1.56	11.7
